Assay outcomes as filed in PubChem BioAssay.
PPARg SRC-3 ag: PPARgamma agonists recruiting SRC-3 coactivator, primary screen, biochemical; Peroxisome proliferator-activated receptor gamma (Homo sapiens), P37231; biochemical PPARgamma/SRC-3 coactivator recruitment assay; activation, % at 8 µM; 200,000 compounds, 0.26% hits; AID 731, 2007; in the data active = activation above about 23%;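 note: 0% = DMSO and 100% = reference agonist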
SRC1 TRFRET art: TR-FRET detection interference compounds, primary screen, artefact control for PPARgamma SRC-1 recruitment agonists, biochemical, TR-FRET emission ratio; TR-FRET ratio at 8 µM; 99,000 compounds, 0.34% hits; TR-FRET detection artefact counter-screen; hits give high values; AID 1051, 2008; in the data active = TR-FRET ratio above about 2300
TR-FRET SRC-2 ct: TR-FRET signal artefacts, primary screen, artefact control for PPARgamma SRC-2 agonist project, biochemical; 200,000 compounds, 0.4% hits; TR-FRET ratio at 8 µM; AID 1049, 2008; TR-FRET artefact counter-screen; hits give high values
SRC3 TRFRET art: TR-FRET detection interference compounds, artefact control for PPARgamma SRC-3 recruitment agonists, biochemical, TR-FRET ratio; TR-FRET artefact counter-screen, PPARgamma/SRC-3 format; hits give high values; TR-FRET ratio at 8 µM; 99,000 compounds, 0.39% hits
PPARg SRC-2 ag: agonists of PPARg-SRC-2 recruitment, primary screen, biochemical, HTS | Peroxisome proliferator-activated receptor gamma (Homo sapiens), P37231 | PPARgamma LBD-SRC-2 recruitment | activation, % at 8 µM | 200,000 compounds, 0.34% hits; in the data active = activation above about 22%;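 note: 0% = vehicle and 100% = reference agonist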
PPARg SRC1 recr: PPARgamma agonists recruiting SRC-1 coactivator, primary screen, biochemical. activation, % at 8 µM. Peroxisome proliferator-activated receptor gamma (Homo sapiens), P37231. 200,000 compounds, 0.41% hits. PPARgamma-SRC-1 coactivator recruitment biochemical assay. AID 631, 2007; in the data active = activation above about 19%;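 note: 0% = DMSO and 100% = reference agonist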
PPARg SRC2 conf: agonists of PPARgamma SRC-2 coactivator recruitment, confirmation, biochemical, HTS; shares compounds with PPARg SRC-3 ag; biochemical SRC-2 recruitment by PPARgamma; activation, % at 8 µM; 790 compounds, 52% hits; in the data active = activation above about 22%;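 note: 0% = vehicle alone and 100% = reference agonist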
PPARg SRC1 conf: PPARgamma agonists recruiting SRC-1 coactivator, confirmation, biochemical. activation, % at 8 µM. AID 1300, 2008. PPARgamma–SRC-1 coactivator recruitment biochemical assay. 790 compounds, 43% hits. shares compounds with PPARg SRC-3 ag; in the data active = activation above about 20%;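 note: 0% = vehicle wells and 100% = reference agonist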
PPARg SRC3 conf: PPARgamma-driven SRC-3 coactivator recruitment agonists, confirmation, biochemical. shares compounds with PPARg SRC-3 ag. biochemical PPARgamma-SRC-3 coactivator recruitment, agonist mode. activation, % at 8 µM. 790 compounds, 29% hits. AID 1301, 2008; in the data active = activation above about 24%;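 note: 0% = vehicle wells and 100% = reference agonist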
* hit, by the source's call; / = no result shown. A selection: hits, their analogues and other compounds. The true share with any hit is near 0.9%. Cut-off read from the data, not from the text of the source, unless noted: active = TR-FRET ratio above about 2000; inactive = the rest.

SMILES	PPARg SRC-3 ag	SRC1 TRFRET art	TR-FRET SRC-2 ct	SRC3 TRFRET art	PPARg SRC-2 ag	PPARg SRC1 recr	PPARg SRC2 conf	PPARg SRC1 conf	PPARg SRC3 conf
COC(=O)c1ccccc1-n1c(C)nc2ccccc2c1=O	-14.4	/	1341	/	-4.0	-3.3	/	/	/
CN1/C(=C\C=C\C2=[N+](C)c3ccc4ccccc4c3C2(C)C)C(C)(C)c2ccccc21	69.6*	/	3050*	/	84.3*	42.0*	49.4*	39.0*	37.2*
CCn1c(=O)cc(SCC(=O)N2CCC3(CC2)OCCO3)c2ccccc21	102.1*	/	2944*	/	61.0*	64.9*	36.9*	24.7*	26.4*
O=C(O)c1cccc2nc3ccccc3nc12	0.9	1925	1525	1766	18.8	9.3	9.6	2.0	5.3
COc1ccc(NP(=O)(Oc2ccccc2OC)Oc2ccccc2OC)cc1	26.8*	1612	1429	1523	5.4	16.5	11.4	24.6*	19.6
Nc1ccccc1C(=O)OC1CSC1	-5.7	/	1537	/	-2.9	8.1	/	/	/
O=C(CF)NC(NC(=S)Nc1ccccc1O)C(Cl)(Cl)Cl (centres undefined)	-0.1	1637	1655	1677	-2.1	7.1	/	/	/
COc1ccc(CN2C(=O)NC(=O)/C(=C/c3ccc([N+](=O)[O-])o3)C2=O)cc1	2.0	1926	1567	1634	9.4	3.0	/	/	/
CC(C)c1oc(=O)cc2c1[C@@H](O)[C@H]1OC(=O)[C@@]3(C)C[C@@H](O)[C@@H](O)[C@@]2(C)C13 (some centres undefined)	-7.1	1513	1460	1359	1.0	-0.2	/	/	/
CN(C)c1ccc(/C=C/C=C2/C(=O)NC(=O)N(c3ccccc3)C2=O)cc1	49.8*	2995*	2441*	2895*	29.1*	49.2*	70.2*	46.7*	47.4*
Cn1c(=O)n(CC(=O)N2CCC3(CC2)OCCO3)c(=O)c2ccccc21	-1.8	1688	1560	1562	3.5	-3.4	/	/	/
COC(=O)c1c(N)n(Cc2ccc(OC)cc2)c2nc3ccccc3nc12	1.7	2577*	1618	1451	1.6	19.5	/	/	/
